# Laboratory results: PubChem BioAssay (EPA / NIEHS)
# Inconclusive results are not listed. Calls of active or inactive are those of the source. Rule for the calls: active = hit-call score of the fitted dose curve at least 0.9, where 1 is the maximum; inconclusive = response in the unintended direction; inactive = score below 0.9.
# Experiments:
# [1] = system: NCBI gene 100848466; assay: NVS_NR_bPR: NovaScreen (NVS) Nuclear Receptor Binding Assay for bovine Progextron Receptor (PR) (AID 2283343);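 for AC50: actives lower bound radioligand signal below DMSO meaning displacement of the label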
# Summary of the method: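 Scintillation counts of bound radioligand were read 18 hours after chemical addition to membranes extracted from bovine uterus. Displacement was scored as loss of signal relative to DMSO controls. Screening began at 25 uM in duplicate.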
# [2] = biological target: human Constitutive Androstane Receptor (CAR), NR1I3 (gene 9970) (UniProt Q14994); assay: NVS_NR_hCAR_Antagonist: NovaScreen (NVS) Nuclear Receptor Binding Assay for human Constitutive Androstane Receptor Antagonism (CAR) (AID 2283344)
# Summary of the method: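 Single 25 uM duplicate primary screen, with concentration-series follow-up on actives. Cell-free binding format run in antagonist mode, TR-FRET signal taken 1 h post-dose; activity is signal loss relative to DMSO.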
# [3] = biological target: Bile acid receptor (Homo sapiens) (UniProt Q96RI1); assay: NVS_NR_hFXR_Antagonist: NovaScreen (NVS) Nuclear Receptor Binding Assay for human Farnesoid X Receptor Antagonism (FXR) (AID 2283350)
# Summary of the method: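 Antagonist-format time-resolved FRET binding assay with extracted human receptor protein, read 1 hour after compound addition. Compounds first screened at 25 uM in duplicate, then actives tested in concentration series, with loss of signal relative to DMSO.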
# [4] = biological target: Estrogen receptor (Homo sapiens) (UniProt P03372); assay: OT_ER_ERaERa_1440: Odyssey Thera (OT) 24-hour HEK293T Protein-Complementation Assay for Estrogen Receptor-alpha/-alpha Homodimer (AID 2283349);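 note: hits raise fluorescence above DMSO for agonists and antagonists alike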
# Summary of the method: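 Cells (HEK293T) carrying the fragment-tagged ERα LBD (aa 310-547) pair are treated with chemical for 24 hours. Nuclear and/or cytoplasmic fluorescence is then quantified on a laser scanning cytometer. Activity is scored as signal gain against DMSO.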
# [5] = biological target: Estrogen receptor (Homo sapiens) (UniProt P03372); assay: OT_ER_ERaERa_0480: Odyssey Thera (OT) 8-hour HEK293T Protein-Complementation Assay for Estrogen Receptor-alpha/-alpha Homodimer (AID 2283351);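 note: rise in fluorescence from reassembled reporter fragments on ERα LBD homodimer in nucleus or whole cell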
# Experimental: OT_ER_ERaERa_0480 is a cell-based assay that uses HEK293T, a human kidney cell line, with measurements taken at 8 hours after chemical dosing in a 384-well plate.OT_ER_ERaERa_0480 is one of one assay component(s) measured or calculated from the OT_ER_ERaERa_0480 assay. It is designed to make measurements of protein fragment complementation, a form of binding reporter, as detected with fluorescence intensity signals by Protein-fragment Complementation technology.Data from the assay component OT_ER_ERaERa_0480 was analyzed into 1 assay endpoint. This assay endpoint, OT_ER_ERaERa_0480, was analyzed in the positive analysis fitting direction relative to DMSO as the negative control and baseline of activity. Using a type of binding reporter, measures of receptor for gain-of-signal activity can be used to understand the binding at the pathway-level as they relate to the gene ESR1. Furthermore, this assay endpoint can be referred to as a primary readout, because the performed assay has only produced 1 assay endpoint. To generalize the intended target to other relatable targets, this assay endpoint is annotated to the nuclear receptor intended target family, where the subfamily is steroidal.
# Protein-fragment complementation assay, or PCA, is a method for the identification and quantification of protein-protein interactions. In the PCA, the proteins of interest ("bait" and "prey") are each covalently linked to fragments of a third protein (e.g. DHFR, which acts as a "reporter"). Interaction between the bait and the prey proteins brings the fragments of the reporter protein in close proximity to allow them to form a functional reporter protein whose activity can be measured. The OT ER alpha / ER alpha assay is a homodimer PCA of the ligand binding domain (amino acids 310-547) of human ER alpha stably expressed in HEK293T cells. […] Fluorescent signal in the basal state of the assay is very low and is primarily punctuate and cytoplasmic. Modulation of this assay is quantified as an increase in mean fluorescence intensity in the nucleus (for agonists) or in the nucleus and cytoplasm (antagonists) relative to vehicle controls, and can be quantified on a high content imaging device or a laser scanning cytometer. The latter instrument is favored for this assay because of the rapid mode of data acquisition, the ability to acquire data from the entire cell population in a well (as opposed to a fraction of the well on the high content devices) and the larger dynamic range typically achieved with this instrument. To assess sensitivity of the ER alpha/ER alpha LBD assay to ligand, cells were treated with the ER agonist 17 beta-estradiol (E2) in 10-point concentration- response format for 8 hours and monitored response on a laser scanning plate cytometer (Acumen eX3; TTP Lab Tech).
# [6] = biological target: Estrogen receptor (Homo sapiens) (UniProt P03372); assay: NVS_NR_hER: NovaScreen (NVS) Nuclear Receptor Binding Assay for human Estrogen Receptor (ER) (AID 2283348)
# Experimental: NVS_NR_hER is a biochemical, single-readout assay that uses extracted gene-proteins from MCF7 in a cell-free assay. Measurements were taken 18 hours after chemical dosing in a 96-well plate.NVS_NR_hER is one of one assay component(s) measured or calculated from the NVS_NR_hER assay. It is designed to make measurements of radioligand binding, a form of binding reporter, as detected with scintillation counting signals by Lysate-based radiodetection technology.Data from the assay component NVS_NR_hER was analyzed into 1 assay endpoint. This assay endpoint, NVS_NR_hER, was analyzed in the positive analysis fitting direction relative to DMSO as the negative control and baseline of activity. […] Furthermore, this assay endpoint can be referred to as a primary readout, because the performed assay has only produced 1 assay endpoint. […]
# Binding assays used specific radioligands (tritiated, iodinated) with non-radioactive competitive displacement ligands in agonist or antagonist protocols (as indicated) and various reference compounds and inhibitors to titrate specific binding to receptors and transporters. Most enzyme assays (CYPs, kinases, phosphatases, proteases, HDACs) used recombinant protein and specific substrates (fluorescence mostly, some colorimetric and radioactive) and inhibitors, followed by a biochemical separation of substrate and product. […]
# [7] = biological target: Bile acid receptor (Homo sapiens) (UniProt Q96RI1); assay: NVS_NR_hFXR_Agonist: NovaScreen (NVS) Nuclear Receptor Binding Assay for human Farnesoid X Receptor Agonism (FXR) (AID 2283347)
# Summary of the method: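 Agonist-mode FXR assay read by time-resolved FRET 1 h after compound addition, using isolated human receptor protein without cells. Duplicate 25 uM single-point primary screen, concentration series for confirmed actives; DMSO as baseline.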
# Estrogen receptor (Homo sapiens), sequence (P03372 whole entry, looked up, the tested form may be a part): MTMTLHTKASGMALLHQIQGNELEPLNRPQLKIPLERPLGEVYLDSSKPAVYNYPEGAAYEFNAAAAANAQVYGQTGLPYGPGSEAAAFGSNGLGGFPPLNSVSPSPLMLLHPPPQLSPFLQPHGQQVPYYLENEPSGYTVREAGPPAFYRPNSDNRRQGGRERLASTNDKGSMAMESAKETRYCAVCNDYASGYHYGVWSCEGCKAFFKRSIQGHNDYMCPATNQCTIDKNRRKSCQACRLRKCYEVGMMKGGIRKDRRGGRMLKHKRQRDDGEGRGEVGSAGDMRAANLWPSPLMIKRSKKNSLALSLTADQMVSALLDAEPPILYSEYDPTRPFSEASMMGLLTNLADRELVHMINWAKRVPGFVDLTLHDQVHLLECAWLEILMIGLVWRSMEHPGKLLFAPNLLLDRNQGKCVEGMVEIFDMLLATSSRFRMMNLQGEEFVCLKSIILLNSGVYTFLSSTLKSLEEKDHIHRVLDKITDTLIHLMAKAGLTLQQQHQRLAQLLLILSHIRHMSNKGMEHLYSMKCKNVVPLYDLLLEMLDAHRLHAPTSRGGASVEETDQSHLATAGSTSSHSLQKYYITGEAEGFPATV
# Bile acid receptor (Homo sapiens), sequence (Q96RI1 whole entry, looked up): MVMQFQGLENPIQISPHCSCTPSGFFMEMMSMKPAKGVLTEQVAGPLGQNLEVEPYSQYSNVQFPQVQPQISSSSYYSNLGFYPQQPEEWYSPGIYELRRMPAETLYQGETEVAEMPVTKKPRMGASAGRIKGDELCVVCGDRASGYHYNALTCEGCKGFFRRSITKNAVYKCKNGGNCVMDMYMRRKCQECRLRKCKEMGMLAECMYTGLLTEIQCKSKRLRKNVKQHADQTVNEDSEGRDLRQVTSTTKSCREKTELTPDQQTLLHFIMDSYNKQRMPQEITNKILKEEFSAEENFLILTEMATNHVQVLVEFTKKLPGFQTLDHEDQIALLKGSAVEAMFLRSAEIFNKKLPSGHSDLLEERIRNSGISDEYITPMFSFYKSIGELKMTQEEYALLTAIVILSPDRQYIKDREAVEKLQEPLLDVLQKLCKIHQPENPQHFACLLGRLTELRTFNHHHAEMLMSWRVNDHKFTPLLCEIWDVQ
# human Constitutive Androstane Receptor (CAR), NR1I3 (gene 9970), sequence (Q14994 whole entry, looked up): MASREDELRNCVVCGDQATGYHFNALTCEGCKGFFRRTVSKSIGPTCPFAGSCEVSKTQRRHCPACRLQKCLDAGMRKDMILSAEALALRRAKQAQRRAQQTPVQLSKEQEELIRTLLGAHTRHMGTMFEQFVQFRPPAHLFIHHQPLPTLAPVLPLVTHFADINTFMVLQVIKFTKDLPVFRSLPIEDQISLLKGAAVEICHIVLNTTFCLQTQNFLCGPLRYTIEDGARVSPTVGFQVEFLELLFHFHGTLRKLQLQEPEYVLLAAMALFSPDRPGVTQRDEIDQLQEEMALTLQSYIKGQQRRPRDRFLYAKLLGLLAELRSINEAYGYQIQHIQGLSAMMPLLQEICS
smiles,measurement,setting,value
CNc1cnn(-c2cccc(C(F)(F)F)c2)c(=O)c1Cl,outcome,[1],inactive
same,outcome,[2],inactive
same,outcome,[3],inactive
CCOP(=S)(OCC)Oc1ccc2c(C)c(Cl)c(=O)oc2c1,AC50,[1],1.01 µM (active)
CC(C)[C@H](C(=O)O[C@H](C#N)c1cccc(Oc2ccccc2)c1)c1ccc(Cl)cc1,outcome,[1],inactive
CCOP(=S)(OCC)Oc1cc(C)nc(C(C)C)n1,outcome,[1],inactive
same,outcome,[2],inactive
CCOP(=S)(OCC)SCCSCC,AC50,[1],25 µM (active)
same,outcome,[2],inactive
CCCOCC(=Nc1ccc(Cl)cc1C(F)(F)F)n1ccnc1,outcome,[1],inactive
same,AC50,[2],5.88 µM (active)
CCCCN(CC)c1c([N+](=O)[O-])cc(C(F)(F)F)cc1[N+](=O)[O-],outcome,[2],inactive
CCCCOC(=O)[C@@H](C)Oc1ccc(Oc2ccc(C#N)cc2F)cc1,outcome,[4],inactive
same,outcome,[5],inactive
COc1cccc(C(=O)NN(C(=O)c2cc(C)cc(C)c2)C(C)(C)C)c1C,outcome,[2],inactive
COP(=O)(OC)SCn1c(=O)oc2cc(Cl)cnc21,outcome,[6],inactive
same,outcome,[4],inactive
CCCCSP(=O)(SCCCC)SCCCC,outcome,[2],inactive
CC1(C(=O)Nc2ccc(O)c(Cl)c2Cl)CCCCC1,outcome,[2],inactive
same,outcome,[3],inactive
Cc1cc(C2CC2)nc(Nc2ccccc2)n1,AC50,[2],25 µM (active)
same,outcome,[4],inactive
same,outcome,[5],inactive
CCC(=O)Nc1ccc(Cl)c(Cl)c1,outcome,[2],inactive
COP(=O)(OC)OC(Br)C(Cl)(Cl)Br (centres undefined),outcome,[4],inactive
same,outcome,[5],inactive
N#CSCSC#N,outcome,[2],inactive
same,outcome,[7],inactive
CSC1=N[C@@](C)(c2ccccc2)C(=O)N1Nc1ccccc1,AC50,[2],3.63 µM (active)
CCC(=NOC/C=C/Cl)C1=C(O)CC(C2CCOCC2)CC1=O (centres undefined),outcome,[2],inactive
CSc1nc(NC(C)C)nc(NC(C)C)n1,outcome,[4],inactive
same,outcome,[5],inactive
CCOP(=O)(NC(C)C)Oc1ccc(SC)c(C)c1 (centres undefined),AC50,[2],16.8 µM (active)
CON=C(C(=O)OC)c1ccccc1CON=C(C)c1cccc(C(F)(F)F)c1,outcome,[2],inactive
CNC(=O)Oc1cccc2c1OC(C)(C)O2,outcome,[2],inactive
same,outcome,[4],inactive
same,outcome,[5],inactive
Cc1ccn2nc(S(=O)(=O)Nc3c(F)cccc3F)nc2n1,outcome,[3],inactive
CCCCOC(=O)c1ccccc1C(=O)O,outcome,[7],inactive
same,outcome,[3],inactive
O=[N+]([O-])c1cc(C(F)(F)F)c(Cl)c([N+](=O)[O-])c1Nc1ncc(C(F)(F)F)cc1Cl,outcome,[2],inactive
same,outcome,[4],inactive
CSc1nnc(C(C)(C)C)c(=O)n1N,outcome,[2],inactive
same,outcome,[3],inactive
